# Source: PubChem BioAssay (National Center for Advancing Translational Sciences (NCATS))
# Hits are enriched below; roughly 6.1% of the tested compounds scored in any of these assays.
# FLuc inh: firefly luciferase inhibition. P08659. purified firefly luciferase, luminescence, 8 min. Potency, µM (top dose mostly 57.1 µM), most hits filed as inhibitors. 72,000 compounds, 2.2% hits. AID 411; note: nearly all actives have a fitted effect of over 40% in size
# Target sequence (P08659 whole entry, looked up): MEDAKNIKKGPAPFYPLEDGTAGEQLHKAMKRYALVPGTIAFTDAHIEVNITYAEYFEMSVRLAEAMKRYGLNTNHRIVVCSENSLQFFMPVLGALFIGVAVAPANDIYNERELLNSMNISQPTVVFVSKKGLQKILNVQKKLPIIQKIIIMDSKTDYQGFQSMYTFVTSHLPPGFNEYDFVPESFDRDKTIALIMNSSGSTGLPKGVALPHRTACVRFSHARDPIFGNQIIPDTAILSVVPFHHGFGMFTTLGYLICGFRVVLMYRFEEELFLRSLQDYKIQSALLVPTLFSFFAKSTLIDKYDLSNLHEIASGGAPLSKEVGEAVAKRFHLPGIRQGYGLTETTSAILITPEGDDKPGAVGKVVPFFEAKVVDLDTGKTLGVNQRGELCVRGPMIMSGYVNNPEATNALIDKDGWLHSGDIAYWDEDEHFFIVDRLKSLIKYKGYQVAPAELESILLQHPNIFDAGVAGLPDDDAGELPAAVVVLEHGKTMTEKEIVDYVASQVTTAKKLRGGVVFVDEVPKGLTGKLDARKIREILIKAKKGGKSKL
#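 Luminescence read-out after 8 min at room temperature; enzyme reaction used luciferin plus 10 uM ATP (linear range) in imidazole buffer pH 7.2 with KCl, MgCl2, Tween 20 and BSA. Each sample was run as a titration.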
# TSHR ag: TSH receptor (human) agonism | HEK293-CNG-TSHR cells (CNG channel as cAMP sensor), membrane potential dye, cAMP | Potency, µM (series often up to 57.1 µM), actives largely listed as activators | 73,000 compounds, 0.48% hits | AID 926; active = well fitted activation curve with a large enough effect in the main read-out, with a control signal flat, not every such curve was filed as active; inconclusive = small, poorly fitted or top-dose-only effect, or a change in a side signal; inactive = no such curve, though single readings can be large or run the other way; reference of the percent scale not stated here;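 note: the control signal comes from parental cells without the receptor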
#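 HEK 293 cells stably expressing TSHR and a cAMP-gated CNG channel; parental CNG-only cells as counterscreen. Cells preloaded 60 min with membrane potential dye plus 100 uM RO 20-1724, then compound 30 min; fluorescence read at 590 nm.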
# HEK293 cAMP cs: raises cAMP in parental HEK293 cells, TSHR agonist counter-screen. parental HEK293 CNG cAMP sensor, membrane potential fluorescence. Potency, µM (series often up to 57.1 µM), most hits filed as activators. 73,000 compounds, 2.5% hits. AID 938; note: nearly all actives have a fitted effect of over 55% in size
#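 Counterscreen for endogenous-receptor signalling: CNG-channel HEK 293 cells report cAMP rise by membrane depolarization. After 60 min dye equilibration with 100 uM RO 20-1724, compounds incubated 30 min before bottom-read fluorescence at 590 nm.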
# ERK AVP block: inhibitors of vasopressin-stimulated ERK signaling pathway | AID 995 | HEK293-V1b, vasopressin-stimulated pERK AlphaScreen | Potency, µM (top dose mostly 57.5 µM), usual class: inhibitors | 72,000 compounds, 0.99% hits; note: nearly all actives have a fitted effect of over 55% in size
#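 HEK293 cells stably expressing V1b receptor, seeded overnight in 1% FBS, were treated with compounds for 30 min at 37C, then stimulated 5 min with 25 nM vasopressin; phospho-ERK read by AlphaScreen SureFire after lysis.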
# PK Bst: alters activity of Bacillus stearothermophilus pyruvate kinase. purified pyruvate kinase, luminescence ATP production; ribose 5-phosphate activator present at AC10. Potency, µM. 51,000 compounds, 1.2% hits. AID 361; in the data active = potency below about 11 µM; inconclusive = mostly about 12 µM to 25 µM;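 the screen sought inhibitors and activators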
# GBA mod: modulators of human glucocerebrosidase. purified enzyme, resorufin glucoside fluorescence (screen aimed at inhibitors), 20 min. Potency, µM. 48,000 compounds, 1.1% hits. AID 360; in the data active = potency below about 15 µM; inconclusive = mostly about 16 µM to 33 µM;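 note: the screen sought inhibitors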
#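 Normal human glucocerebrosidase (0.2 nM final) was assayed with resorufin β-D-glucopyranoside (30 uM final) in 50mM citric acid/KH2PO4, 10mM sodium taurocholate, 0.01% tween-20, pH 5.9. Compounds were titrated; fluorescence (Ex 548, Em 600) read after 20 min at RT.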
# A number is an active result; - = inactive; ? = inconclusive; . = no result shown; [ ] = remark or other dose. Unless noted, calls come from the whole dose curve; as a rule, active = well fitted curve in the direction sought with a large enough effect; inconclusive = small, poorly fitted or top-dose-only effect, or another doubt; inactive = no such curve, though single readings can be large; an effect the other way counts as inactive or inconclusive.
SMILES,FLuc inh,TSHR ag,HEK293 cAMP cs,ERK AVP block,PK Bst,GBA mod
CCCCCC1=C2CNC(C)(C(=O)OC)C=C2C(C)C1=O (stereo not given),.,-,-,-,.,.
O=C(Nc1ccc2c(c1)OCCO2)c1ccc(Br)o1,5.01µM,.,.,.,?,.
CCn1c(=N)n(CC(=O)c2ccco2)c2ccccc21,-,-,-,-,.,13
O=C(/C=C/c1ccc(O)cc1)c1c(O)cc(O)cc1O,.,.,.,-,.,.
O=C1c2ccccc2C(=O)N1CCCc1nc(-c2ccc(Cl)cc2)no1,-,?,0.16µM,-,.,.
O=C(Nc1nc2c(ccc3ccccc32)s1)c1ccco1,-,-,-,12.6µM,.,-
Cc1occc1C(=O)Nc1sc2c(c1C(N)=O)CCCCC2,13µM,?,?,-,-,-
COc1ccc2[nH]cc(CCNc3ccnc(-c4ccccc4C(F)(F)F)n3)c2c1,-[2.29 µM],-,-,-,.,.
O=C(/C=C\c1ccc(O)cc1)c1ccc(O)cc1O,25µM,-,-,?,.,.
COc1ccc(C(=O)Nc2ccc(-c3ccc(C)o3)cc2)cc1S(=O)(=O)N1CCOCC1,-,-,-,2µM,-,-
CCN1CCCC1CNC(=O)c1ccc(Cc2nc3ccccc3[nH]2)cc1 (stereo not given),.,-,-,.,.,.
COCCOC(=O)c1c(C)oc2ccc(NS(=O)(=O)c3ccccc3)cc12,-,-,-,-,-,-
CCC(C)c1ccc(NC(=O)c2cccnc2)cc1 (stereo not given),25µM,-[11.4 µM],-[11.4 µM],-,.,.
C=CCn1c(COc2ccc(F)cc2)nnc1SCC(=O)NC(=O)NCc1ccco1,-,-,-,-,-,15
O=C(O)CCC(=O)OC[C@@H](NC(=O)C(Cl)Cl)C(O)c1ccc([N+](=O)[O-])cc1 (stereo not given in full),.,.,.,-,.,.
COc1ccc(OC)c(C(c2nnnn2Cc2ccccc2)N2CCN(C)CC2)c1 (stereo not given),-,?,?,-,-,-
COC(=O)C/C=C\[C@@H](C)[C@@H](/C=N\O[C@@H](C)c1cn([C@H](CO)Cc2ccccc2)nn1)NS(=O)(=O)c1ccc(C)cc1,-[11.4 µM],-[11.4 µM],-[11.4 µM],-[11.5 µM],.,.
CCCCCOC(=O)c1[nH]c2c(c1C)C(=O)C(C(=O)OC)C(C)C2 (stereo not given),?,?,?,-,-,?
C=CCOC(=O)C(C#N)c1nc2ccccc2nc1N1CCC(C(=O)OCC)CC1 (stereo not given),-,.,.,.,-,.
COc1ccc(S(=O)(=O)N(C)c2ccc(OCC(=O)Nc3cc(C)on3)cc2)cc1,-,-,-,-,-,.
O=C(NC1CCCCC1)C(c1ccco1)N(Cc1cccnc1)C(=O)C1COc2ccccc2O1 (stereo not given),-,?,16µM,-,-,?
CCn1c(SCC(=O)c2cc(OC)ccc2OC)nnc1-c1ccncc1,-,?,25.1µM,-,-,-
N[C@H](CO)C(=O)NCC(=O)O,-[11.4 µM],.,-[11.4 µM],-[11.5 µM],.,.
COc1ccc(-c2nnn(CC(=O)N(CC(=O)NC3CCCC3)c3cccc(C)c3)n2)cc1OC,-,-,-,-,-,.
O=C(CSc1nc(-c2ccccc2)nc2c1CCCC2)N1CCOCC1,-,12.6µM,-,-,-,-
SMILES,FLuc inh,TSHR ag,HEK293 cAMP cs,ERK AVP block,PK Bst,GBA mod
CCn1c(SCc2ccc(OC)cc2)nnc1-c1ccncc1,-,?,25.1µM,-,-,-
CC(C)C(C)(C#N)NC(=O)CSc1nc2scc(-c3ccco3)c2c(=O)n1-c1ccccc1 (stereo not given),-,.,-,-,-,15
CC1=CC(=O)CC(C)(C)[C@@]1(O)/C=C\C(C)=C\C(=O)O,-[11.4 µM],-,-,.,.,.
c1ccc(N2CCN(c3ncnc4sc5c(c34)CCC5)CC2)cc1,-,?,?,?,.,-
Cc1cccc(NS(=O)(=O)c2ccc(C)c(C(=O)OCC(=O)Nc3cc(C)on3)c2)c1,-,-,-,-,-,11
COc1ccccc1CCn1c(=O)c(-c2cc(F)cc(F)c2)nc2cncnc21,-[11.4 µM],?,?,-,.,.
N=C(N)S/C=C\C(=O)O,-,-,-,-,.,.
Cc1ccccc1-n1nnnc1SCc1csc(-c2ccccc2)n1,-,?,3.2µM,-,-,-
CCC(SC1=Nc2ccccc2C2=NC(CC(C)C)C(=O)N12)C(=O)Nc1ccc2c(c1)OCO2 (stereo not given),-,?,16µM,-,-,.
COC(=O)c1cc2sc(Cl)cc2n1CC(=O)N1CCCc2ccccc21,-,?,?,-,-,?
CCN(C(=O)c1c(-c2ccccc2)noc1C)c1ccccc1,-,10µM,-,-,-,-
O=C(/C=C/c1ccccc1)c1ccccc1,10µM,.,.,.,-,.
